The panel holds about 79,000 compounds, 15% with a hit somewhere; the sample as a whole holds those more often. Unmarked numbers belong to inactive results. Calls of active or inactive are those of the source. Rule as the data show it: active = growth inhibition above about 70%; inactive = the rest. Where a SMILES comes first, the peptide text is derived from it. [ ]: non-standard residue; d: D form. The star is where a group is joined. Phe(2-OMe) = COc1ccccc1C[CH](N)C(=O)O; Cbz = O=C(OCc1ccccc1)*; OBn = c1ccc(CO*)cc1
How the values were obtained:
[1] = NCI Yeast Anticancer Drug Screen. Data for the rad50 strain (AID 155);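 also: 0% = growth of vehicle-only cultures of the same strain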; conditions: S. cerevisiae rad50 strain growth inhibition, hits give high values
Method in brief: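 Yeast carrying a defined DNA repair defect were exposed to test compounds, and growth was compared with vehicle-treated controls to give percent inhibition.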

[2] = NCI Yeast Anticancer Drug Screen. Data for the mec2-1 strain (AID 157); conditions: S. cerevisiae mec2-1 strain, hits give high values
Method in brief: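 Growth inhibition is read against vehicle-treated controls after compound exposure of the mec2-1 yeast strain, which is defective in DNA damage repair or cell cycle control.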

[3] = NCI Yeast Anticancer Drug Screen. Data for the sgs1 mgt1 strain (AID 161);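 also: 0% = growth of cultures given vehicle only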; conditions: S. cerevisiae sgs1 mgt1 strain, hits give high values
Method in brief: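 Yeast cells carrying a defined DNA-repair defect were exposed to test compounds. Growth inhibition was measured relative to vehicle-treated controls.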

[4] = NCI Yeast Anticancer Drug Screen. Data for the cln2 rad14 strain (AID 165);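 also: 0% = growth equal to vehicle treated cultures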; conditions: S. cerevisiae cln2 rad14 strain, hits give high values
Method in brief: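 Growth inhibition, relative to vehicle-treated controls, is the read-out. The test organism is a yeast strain with defined genetic alterations, cln2 rad14.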

[5] = NCI Yeast Anticancer Drug Screen. Data for the bub3 strain (AID 167); conditions: S. cerevisiae bub3 mutant strain, hits give high values
Method in brief: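 Compounds were applied to a genetically altered yeast strain carrying a cell-cycle control defect. Growth inhibition was scored against vehicle-treated controls.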

[6] = NCI Yeast Anticancer Drug Screen. Data for the mlh1 rad18 strain (AID 175); conditions: S. cerevisiae mlh1 rad18 strain growth inhibition, hits give high values
Method in brief: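 Cells of a genetically altered yeast strain, deficient in DNA damage repair, were treated with compound. Their growth was then compared with that of vehicle-treated cultures to give inhibition.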

[7] = at 5.0 µM (retest, dose inferred, filed as 0.5)
[8] = at 50.0 µM (retest, dose inferred, filed as 5.0)

SMILES | growth inhibition [1, 7] | growth inhibition [1, 8] | growth inhibition ([1]; at 50.0 µM) | growth inhibition [2, 7] | growth inhibition [2, 8] | growth inhibition ([2]; at 50.0 µM) | growth inhibition [3, 7] | growth inhibition [3, 8] | growth inhibition ([3]; at 50.0 µM) | growth inhibition [4, 7] | growth inhibition [4, 8] | growth inhibition ([4]; at 50.0 µM) | growth inhibition [5, 7] | growth inhibition [5, 8] | growth inhibition ([5]; at 50.0 µM) | growth inhibition [6, 7] | growth inhibition [6, 8] | growth inhibition ([6]; at 50.0 µM)
COc1cc(C2C=C(c3ccccc3)Oc3cc4c(cc32)OCO4)cc(OC)c1OC (stereo not given) | 8% | 21% | -30.1% | -11% | 16% | -39.9% | -13% | 25% | -7.8% | -10% | 27% | -5.3% | -33% | 38% | 11.9% | 1% | 23% | 3.4%
CCCCCCCCCCCCS(=O)(=O)CC(Br)C(=O)c1ccco1 (stereo not given) | 57% | 96% (active) | 94.2% (active) | 42% | 97% (active) | 96.9% (active) | 67% | 96% (active) | 95.3% (active) | 12% | 90% (active) | 93.7% (active) | 43% | 95% (active) | 95.1% (active) | 68% | 93% (active) | 95.3% (active)
CN(C)CCOC1OCN(C)CC1(C)C (stereo not given) | 0% | -12% | 4.55% | 0% | -7% | 7.2% | -1% | -8% | -0.9% | 1% | -15% | 36.1% | -2% | -3% | -3.75% | 2% | -12% | -1.05%
COC(=O)C(Cc1ccccc1OC)NC(=O)C(CC(=O)OCc1ccccc1)NC(=O)OCc1ccccc1 (stereo not given) (Cbz-Asp(OBn)-[Phe(2-OMe)]-OMe; configuration not given here) | -5% | 84% (active) | 51.5% | 0% | 37% | 58.2% | 1% | 92% (active) | 65.2% | 16% | 86% (active) | 80.5% (active) | -1% | 84% (active) | 87.8% (active) | 0% | 84% (active) | 54.8%
COC(=O)c1nnc(C(=O)OC)c2c1[nH]c1ccccc12 | 4% | 77% (active) | 79% (active) | 2% | 48% | 28.4% | 2% | 50% | 55.3% | -2% | 11% | 10.6% | 0% | 37% | 42.9% | -3% | 52% | 40.1%
O[C@H]1c2cccn2-c2ccccc2S[C@H]1c1ccccc1 | 12% | 99% (active) | 98.8% (active) | -6% | 99% (active) | 98.8% (active) | 3% | 97% (active) | 98.8% (active) | 6% | 99% (active) | 98.8% (active) | 10% | 98% (active) | 98.5% (active) | -4% | 99% (active) | 99% (active)
CN(C)C(=S)N/N=C/c1ccccn1 | 94% (active) | 98% (active) | 98.7% (active) | 95% (active) | 98% (active) | 98.9% (active) | 95% (active) | 99% (active) | 98.4% (active) | 95% (active) | 99% (active) | 98.3% (active) | 95% (active) | 97% (active) | 99% (active) | 95% (active) | 98% (active) | 98.8% (active)
Cc1cc(N)c2cc(NC(=O)Nc3ccc4nc(C)cc(N)c4c3)ccc2n1 | 100% (active) | 100% (active) | 99% (active) | 100% (active) | 99% (active) | 99% (active) | 99% (active) | 67% | 99% (active) | 99% (active) | 100% (active) | 95.3% (active) | 99% (active) | 99% (active) | 98.7% (active) | 99% (active) | 99% (active) | 98.5% (active)
COC(OC)C1C2C3C=CC(C4C(=O)OC(=O)C34)C12 (stereo not given) | -5% | 0% | 76.5% (active) | -16% | -4% | 98.4% (active) | -15% | -13% | 29.4% | -2% | -5% | 98.3% (active) | 0% | 14% | 97.2% (active) | 6% | 2% | 98.6% (active)
O=C1OC(OCC#CCOC2OC(=O)C(Cl)=C2Cl)C(Cl)=C1Cl (stereo not given) | 37% | 99% (active) | 99.4% (active) | 28% | 99% (active) | 99.7% (active) | 46% | 100% (active) | 99.3% (active) | 28% | 99% (active) | 97.8% (active) | 26% | 99% (active) | 98.3% (active) | 46% | 99% (active) | 99.5% (active)
